This is one part of a sample in which hits are shown more often than they occur.
ERG Ets-DNA blk = blocks human ERG Ets domain binding to DNA; Potency, µM (highest dose often 76.9 µM), for inactives: at the highest dose FP activity, negative = inhibition, actives largely listed as inhibitors; AID 624246; hit rate 0.028% among 370,000; P11308; fluorescence polarization, His-ERG Ets domain / labelled DNA; active means well fitted inhibition curve with a large enough effect in the polarisation, with a control signal flat; inconclusive means small, poorly fitted or top-dose-only effect, or effect the other way, or a change in a side signal; inactive means no such curve, though single readings can be large or run the other way; the % refers to the polarisation;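 further: polarization taken with two DNA probes labelled with fluorescein and Texas red; potency means the concentration at half of the fitted maximal effect; % of control where 0% means no effect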
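His-tagged ERG Ets domain (1 uM in the protein solution; 300mM KCl, 50mM Tris-HCl, 1mM EDTA, 1mM DTT, pH 7.5) received compound, then a probe mix of 5 nM fluorescein-DNA and 100nM Texas-615-DNA. Fluorescence polarization was read for both dyes.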
MLL CXXC-DNA inh = inhibitors of human MLL CXXC domain-DNA interaction. MLL-CXXC / FITC-HOXA9 DNA fluorescence polarization. hit rate 0.037% among 290,000. Potency, µM (top dose mostly 115 µM), for inactives: at the top dose activity change, negative = inhibition, usual class: inhibitors. Q03164; active means well fitted inhibition curve with a large enough effect in the polarisation, with a control signal flat, not every such curve was filed as active; inconclusive means small, poorly fitted or top-dose-only effect, or effect the other way, or a change in a side signal; inactive means no such curve, though single readings can be large or run the other way; the % refers to the polarisation; further: potency means the concentration at half of the fitted maximal effect
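Steps: dispense CXXC domain solution (7 uM) → pin compounds or unlabeled HOX-A9 DNA control → 5 min ambient → add FLSN-HOX-A9 solution (50 nM) → spin → 30 min ambient → fluorescence polarization. Tris pH 7.5/NaCl/DTT/BSA buffer.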
MmCpn inh = blocks the Methanococcus maripaludis chaperonin Mm-Cpn; purified Mm-Cpn ATPase, ADP Transcreener TR-FRET; Potency, µM (series often up to 76.9 µM), without a hit: at the highest dose activity, negative = inhibition, hits mostly inhibitors; hit rate 0.031% among 330,000; AID 504842; active means well fitted inhibition curve with a large enough effect; inconclusive means small, poorly fitted or top-dose-only effect; further: potency means the concentration at half of the fitted maximal effect; on the % scale 0 is the no-effect control and ±100 the full control effect; nearly all actives have a fitted effect of over 80% in size
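Purified archaeal chaperonin (25 nM final) was preincubated with compound for 10 min at 37°C, then ATP (10 uM final) was added for 30 min at 37°C in Tris pH 7.4/KCl/MgCl2/DTT buffer. ADP was quantified by HTRF Transcreener TR-FRET.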
Menin MLL FP TR = menin-MLL binding inhibition, Texas Red mutant peptide | Potency, µM (titrated, usually from 61.6 µM), for the others: at the highest dose FP activity change, negative = inhibition, most hits filed as inhibitors | Menin + Texas Red MLL mutant peptide, fluorescence polarization | hit rate 0.23% among 270,000 | O00255; active means well fitted inhibition curve with a large enough effect in the polarisation, with a control signal flat, not every such curve was filed as active; inconclusive means small, poorly fitted or top-dose-only effect, or effect the other way, or a change in a side signal; inactive means no such curve, though single readings can be large or run the other way; the % refers to the polarisation; further: potency means the concentration at half of the fitted maximal effect; % of control where 0% means no effect
Menin-MLL FL inh = menin-MLL binding inhibition, fluorescein peptide. Fluorescence polarization, fluorescein-MLL peptide displacement from menin. FP activity change, % at 61.4 µM. 290,000 tested, under 10 active. AID 1766; active means well fitted curve in the direction sought with a large enough effect in the polarisation, not every such curve was filed as active; inconclusive means small, poorly fitted or top-dose-only effect, or effect the other way, or a change in a side signal; inactive means no such curve, though single readings can be large or run the other way; the % refers to the polarisation; further: % of control where 0% means no effect
* marks the source's active call; other numbers are inactive results; ! = repeats disagree.

What do the screens show for `CN1CCN(C(=O)COc2ccc3ccccc3c2)CC1`?
ERG Ets-DNA blk: -2.1%; MLL CXXC-DNA inh: -3.1%; MmCpn inh: 1.6%; Menin MLL FP TR: -2.7%; Menin-MLL FL inh: -3.0

What do the screens show for `CC(C)c1cc2c(c(O)c1O)[C@@]1(C(=O)O)CCCC(C)(C)[C@@H]1CC2`?
Menin MLL FP TR: inconclusive; Menin-MLL FL inh: 0.5

How did CO/C1=C\C(C)=C\[C@@H](C)[C@@H](O)[C@@H](C)C/C(C)=C/C=C/[C@H](OC)[C@@H]([C@@H](C)[C@@H](O)[C@H](C)[C@@]2(O)C[C@@H](O)[C@H](C)C(C(C)C)O2)OC1=O (some centres undefined) do in these assays?
Menin MLL FP TR: 12.9%; Menin-MLL FL inh: -8.1

What do the screens show for `O=c1c2ccccc2nc(CN2CCCCCC2)n1-c1ccc(F)cc1`?
ERG Ets-DNA blk: -1.3%; MLL CXXC-DNA inh: 9.7%; MmCpn inh: -1.4%; Menin MLL FP TR: 17.8µM*; Menin-MLL FL inh: -27.1

How did COc1cccc(-n2c(/C=C/c3ccccc3O)nc3ccccc3c2=O)c1 do in these assays?
ERG Ets-DNA blk: 0.9%

What do the screens show for `CCCCN1C(=O)/C(=C/c2ccc(N(C)C)cc2)C(=O)N(Cc2ccco2)C1=O`?
ERG Ets-DNA blk: inconclusive; MLL CXXC-DNA inh: inconclusive; MmCpn inh: -4.6%; Menin MLL FP TR: 25.1µM*; Menin-MLL FL inh: inconclusive

What do the screens show for `COC1CC(O[C@H]2/C(C)=C/CC3CC(C[C@]4(CCC(C)C(C5CCCCC5)O4)O3)OC(=O)[C@H]3C=C(C)/C(=N/O)C4OC/C(=C\C=C\[C@@H]2C)[C@@]43O)OC(C)C1O` (some centres undefined)?
MLL CXXC-DNA inh: 9.2%; Menin MLL FP TR: 22.4µM*; Menin-MLL FL inh: -2.1

What do the screens show for `CCCCCCCCCC[N+](C)(C)CCCCCCCCCC`?
MLL CXXC-DNA inh: 23.8%; Menin MLL FP TR: -24.4%; Menin-MLL FL inh: 1.9

Results for CN1C(=O)[C@]23CC4=CC=C[C@H](O)[C@H]4N2C(=O)[C@@]1(CO)SS3 ?
Menin MLL FP TR: 12.5%; Menin-MLL FL inh: 1.6

What do the screens show for `COc1cccc(-n2c(CN3CCOCC3)nc3ccc([N+](=O)[O-])cc3c2=O)c1`?
ERG Ets-DNA blk: 1.3%; MLL CXXC-DNA inh: 9.4%; MmCpn inh: -0.1%; Menin MLL FP TR: -5.2%; Menin-MLL FL inh: 5.3

Results for CCN1CCN(Cc2nc3ccc([N+](=O)[O-])cc3c(=O)n2-c2ccccc2F)CC1 ?
ERG Ets-DNA blk: -5.8%; MLL CXXC-DNA inh: inconclusive; MmCpn inh: 0.4%; Menin MLL FP TR: 10µM*; Menin-MLL FL inh: -10.9

What do the screens show for `Cc1cc2ccccc2n1CCNC(=O)Cc1ccccc1`?
ERG Ets-DNA blk: 35.5µM*; MLL CXXC-DNA inh: 2.5%; MmCpn inh: -7.3%; Menin MLL FP TR: inconclusive; Menin-MLL FL inh: -18.3

How did CN1CCN(C(=O)COc2ccc(-c3nc4ccccc4s3)cc2)CC1 do in these assays?
MLL CXXC-DNA inh: -1.3%; MmCpn inh: -1.2%; Menin MLL FP TR: 12.6µM*; Menin-MLL FL inh: 1.9

How did CCCCn1c(NC(=O)c2ccc(Br)o2)c(C(=O)OCC)c2nc3ccccc3nc21 do in these assays?
ERG Ets-DNA blk: 4.5%; MLL CXXC-DNA inh: -0.7%; MmCpn inh: -16.7%; Menin MLL FP TR: -5.6%; Menin-MLL FL inh: 14.6

Results for O=[N+]([O-])c1ccc(N2CCCCCC2)c2nonc12 ?
ERG Ets-DNA blk: inconclusive; MLL CXXC-DNA inh: inconclusive; MmCpn inh: 1.4%; Menin MLL FP TR: inconclusive; Menin-MLL FL inh: inconclusive

Results for CN1[C@@H]2CC(OC(=O)[C@@H](CO)c3ccccc3)C[C@@H]1[C@H]1O[C@H]12 (some centres undefined) ?
MLL CXXC-DNA inh: 2.6%; Menin MLL FP TR: 6.1%; Menin-MLL FL inh: 3.0

How did O=[N+]([O-])c1ccc(NCc2ccccc2)c2nonc12 do in these assays?
ERG Ets-DNA blk: 6.31µM*; MLL CXXC-DNA inh: inconclusive; MmCpn inh: 0.6%; Menin MLL FP TR: inconclusive; Menin-MLL FL inh: inconclusive

Results for C#C[C@]1(O)CCC2C3CCC4=C/C(=N/OCC(=O)NC(C)C(=O)NC(CCSC)C(=O)O)CC[C@]4(C)C3CC[C@@]21C (some centres undefined) ?
ERG Ets-DNA blk: 9.7%; MLL CXXC-DNA inh: 4.0%; MmCpn inh: -3.0%; Menin MLL FP TR: 25.1µM*; Menin-MLL FL inh: -16.0

What do the screens show for `CON(C)C(=O)Nc1ccc(Br)c(Cl)c1`?
Menin MLL FP TR: -0.5%; Menin-MLL FL inh: inconclusive

Results for C[n+]1c(-c2ccccc2)c2cc(N)ccc2c2ccc(N)cc21 ?
ERG Ets-DNA blk: 14.1µM*; MLL CXXC-DNA inh: inconclusive; MmCpn inh: -24.1%; Menin MLL FP TR: inconclusive; Menin-MLL FL inh: inconclusive

What do the screens show for `COC(=O)[C@@H]1C[C@H]1[C@@H](NP(=O)(c1ccccc1)c1ccccc1)c1ccccc1`?
ERG Ets-DNA blk: -12.0%; MLL CXXC-DNA inh: 4.9%; MmCpn inh: -1.7%; Menin MLL FP TR: 0.141µM*!; Menin-MLL FL inh: 1.2

How did CCN(CC)c1ccc(/C=C2\C(=O)NC(=O)N(Cc3ccco3)C2=O)cc1 do in these assays?
ERG Ets-DNA blk: 52.3%; MLL CXXC-DNA inh: 1.7%; MmCpn inh: -1.2%; Menin MLL FP TR: 11.4%; Menin-MLL FL inh: inconclusive

Results for COc1cccc(-n2c(/C=C/c3cccc(C)c3)nc3ccccc3c2=O)c1 ?
ERG Ets-DNA blk: 28.2µM*

Results for C#C[C@]1(O)CC[C@H]2[C@@H]3CCC4=CC(=O)CC[C@]4(C)[C@H]3CC[C@@]21C ?
ERG Ets-DNA blk: -2.7%; MLL CXXC-DNA inh: 1.3%; MmCpn inh: -1.6%; Menin MLL FP TR: 6.3%; Menin-MLL FL inh: 0.2

How did NC1CCCC[C@H]1N (some centres undefined) do in these assays?
Menin MLL FP TR: 0.5%; Menin-MLL FL inh: -0.5

Results for N.N.N.N.N.N.N.N.N.N.N.N.N.N.O.O.[Cl-].[Cl-].[Cl-].[Cl-].[Cl-].[Cl-].[Ru].[Ru].[Ru] ?
MLL CXXC-DNA inh: inconclusive; Menin MLL FP TR: 25.1µM*; Menin-MLL FL inh: inconclusive

What do the screens show for `CCCCCCCCCCCCCCCC[N+](C)(C)C`?
ERG Ets-DNA blk: 5.8%; MLL CXXC-DNA inh: inconclusive; MmCpn inh: -2.1%; Menin MLL FP TR: 28.2µM*!; Menin-MLL FL inh: 1.8

What do the screens show for `COc1ccc(CNCCc2c(C)[nH]c3ccc(OC(F)(F)F)cc23)c(OC)c1`?
ERG Ets-DNA blk: -3.0%; MLL CXXC-DNA inh: 8.5%; MmCpn inh: -3.1%; Menin MLL FP TR: 28.2µM*; Menin-MLL FL inh: -18.5

What do the screens show for `COC[C@H]1OC(=O)c2coc3c2[C@@]1(C)C1=C(C3=O)[C@H]2CCC(=O)[C@@]2(C)C[C@H]1OC(C)=O`?
Menin MLL FP TR: 10µM*; Menin-MLL FL inh: inconclusive

Results for CCCCn1c(NS(=O)(=O)c2ccccc2)c(C(=O)OCC)c2nc3ccccc3nc21 ?
ERG Ets-DNA blk: -8.4%; MLL CXXC-DNA inh: -4.0%; MmCpn inh: 44.7µM*; Menin MLL FP TR: -19.6%

Assay outcomes from PubChem.
